# In PubChem BioAssay (EPA / NIEHS):
# Records with an inconclusive call do not appear. Calls of active or inactive are those of the source. The calls were made as follows: active = hit-call score of the fitted dose curve at least 0.9, where 1 is the maximum; inconclusive = response in the unintended direction; inactive = score below 0.9.
# Tests used:
# [1] = biological target: Peroxisome proliferator-activated receptor gamma (Homo sapiens) (UniProt P37231); assay: ATG_PPARg_TRANS: Attagene TRANS-FACTORIAL HepG2 Assay for human Peroxisome Proliferator-activated Receptor-gamma (PPARg) (AID 2283007)
# How it was run: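 Twenty-four hours after chemical dosing of transiently transfected HepG2 cells, isolated RNA was converted to cDNA, reporter sequences amplified and 6-FAM-labelled, then HpaI-digested and analysed by capillary electrophoresis. Signal increase against DMSO was fitted.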
# [2] = biological target: Nuclear receptor subfamily 1 group I member 2 (Homo sapiens) (UniProt O75469); assay: ATG_PXR_TRANS: Attagene TRANS-FACTORIAL HepG2 Assay for human Pregnane X Receptor (PXR) (AID 2283008)
# How it was run: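 HepG2 cells transiently transfected with multiple reporter units, here a PXR-GAL4 chimera driving a GAL4-UAS reporter; 24 h compound exposure. Reporter mRNA measured by RT-PCR, FAM labelling and capillary electrophoresis; gain of signal fitted against DMSO baseline.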
# [3] = biological target: Retinoic acid receptor RXR-alpha (Homo sapiens) (UniProt P19793); assay: ATG_RXRa_TRANS: Attagene TRANS-FACTORIAL HepG2 Assay for human Retinoid X Receptor alpha (RXRa) (AID 2283012)
# How it was run: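 HepG2 cells transiently transfected with GAL4-UAS reporter units and chimeric RXRa-Gal4 protein, treated 24 h. Reporter mRNA measured by RT-PCR, fluorescent labelling, HpaI digestion and capillary electrophoresis. Induction fitted against DMSO.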
# [4] = biological target: human Retinoid X Receptor beta (RXRb), RXRB (gene 6257) (UniProt P28702); assay: ATG_RXRb_TRANS: Attagene TRANS-FACTORIAL HepG2 Assay for human Retinoid X Receptor beta (RXRb) (AID 2283013)
# How it was run: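 HepG2 cells were transiently transfected with multiplexed GAL4-UAS reporters and a chimeric RXRb-Gal4 construct, then exposed for 24 h. Reporter mRNA was quantified by RT-PCR, FAM labeling, HpaI digestion and capillary electrophoresis; gain of signal was scored against DMSO.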
# [5] = biological target: human Thyroid Receptor alpha (THRa1), THRA (gene 7067) (UniProt P10827); assay: ATG_THRa1_TRANS: Attagene TRANS-FACTORIAL HepG2 Assay for human Thyroid Receptor alpha (THRa1) (AID 2283014)
# How it was run: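 Transient HepG2 transfection, NR-Gal4 chimera driving GAL4-UAS reporters; 24 h compound exposure; total RNA, oligo(dT) RT, PCR, fluorescent primer extension, capillary electrophoresis. Upward direction vs DMSO control.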
# [6] = biological target: human Retinoic Acid Receptor gamma (RARg), RARG (gene 5916) (UniProt P13631); assay: ATG_RARg_TRANS: Attagene TRANS-FACTORIAL HepG2 Assay for human Retinoic Acid Receptor gamma (RARg) (AID 2283009)
# How it was run: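 HepG2 transiently transfected with GAL4-UAS reporter units and chimeric NR-Gal4 constructs; 24 h compound exposure. Reporter mRNA quantified by RT-PCR, FAM labeling, HpaI digestion and capillary electrophoresis; gain-of-signal versus DMSO.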
# [7] = biological target: human RAR-related Orphan Receptor beta (RORb), RORB (gene 6096) (UniProt Q92753); assay: ATG_RORb_TRANS: Attagene TRANS-FACTORIAL HepG2 Assay for human RAR-related Orphan Receptor beta (RORb) (AID 2283010)
# How it was run: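 HepG2 cells transiently transfected with GAL4-UAS reporter units expressing chimeric NR-Gal4 protein; reporter mRNA measured 24 h after dosing by RT-PCR, 6-FAM labelling and capillary electrophoresis. Gain-of-signal fitted relative to DMSO baseline.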
# [8] = biological target: human RAR-related Orphan Receptor gamma (RORg), RORC (gene 6097) (UniProt P51449); assay: ATG_RORg_TRANS: Attagene TRANS-FACTORIAL HepG2 Assay for human RAR-related Orphan Receptor gamma (RORg) (AID 2283011)
# How it was run: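 Transient MRTU transfection of HepG2 (TRANS format, exogenous NR-Gal4 chimera). 24 h dosing. Total RNA → oligo(dT) RT → PCR → 6-FAM labelling → HpaI cut → CE. Gain vs DMSO.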
# [9] = biological target: Retinoic acid receptor alpha (Homo sapiens) (UniProt P10276); assay: ATG_RARa_TRANS: Attagene TRANS-FACTORIAL HepG2 Assay for human Retinoic Acid Receptor alpha (RARa) (AID 2283005)
# How it was run: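 Reporter transcripts, measured by RT-PCR with fluorescent labeling and capillary electrophoresis after 24 h dosing, reflect activity of an exogenous human RARa–GAL4 fusion in transiently transfected HepG2. Fitted for increase relative to DMSO.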
# Chain of human RAR-related Orphan Receptor beta (RORb), RORB (gene 6096) (Q92753 whole entry, looked up, the tested form may be a part): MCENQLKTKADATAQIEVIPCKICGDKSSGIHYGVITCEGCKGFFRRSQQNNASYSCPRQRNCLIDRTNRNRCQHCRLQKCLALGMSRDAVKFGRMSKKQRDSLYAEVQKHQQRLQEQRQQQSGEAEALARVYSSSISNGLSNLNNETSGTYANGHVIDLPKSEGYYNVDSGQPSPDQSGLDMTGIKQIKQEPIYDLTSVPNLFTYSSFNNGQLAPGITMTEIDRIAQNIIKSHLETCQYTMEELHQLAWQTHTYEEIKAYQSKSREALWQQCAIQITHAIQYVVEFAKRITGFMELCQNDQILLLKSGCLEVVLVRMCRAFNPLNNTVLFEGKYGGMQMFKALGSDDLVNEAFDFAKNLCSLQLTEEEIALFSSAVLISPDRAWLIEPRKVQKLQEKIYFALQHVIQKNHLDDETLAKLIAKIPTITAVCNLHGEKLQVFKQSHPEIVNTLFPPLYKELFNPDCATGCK
# Chain of human Retinoic Acid Receptor gamma (RARg), RARG (gene 5916) (P13631 whole entry, looked up, the tested form may be a part): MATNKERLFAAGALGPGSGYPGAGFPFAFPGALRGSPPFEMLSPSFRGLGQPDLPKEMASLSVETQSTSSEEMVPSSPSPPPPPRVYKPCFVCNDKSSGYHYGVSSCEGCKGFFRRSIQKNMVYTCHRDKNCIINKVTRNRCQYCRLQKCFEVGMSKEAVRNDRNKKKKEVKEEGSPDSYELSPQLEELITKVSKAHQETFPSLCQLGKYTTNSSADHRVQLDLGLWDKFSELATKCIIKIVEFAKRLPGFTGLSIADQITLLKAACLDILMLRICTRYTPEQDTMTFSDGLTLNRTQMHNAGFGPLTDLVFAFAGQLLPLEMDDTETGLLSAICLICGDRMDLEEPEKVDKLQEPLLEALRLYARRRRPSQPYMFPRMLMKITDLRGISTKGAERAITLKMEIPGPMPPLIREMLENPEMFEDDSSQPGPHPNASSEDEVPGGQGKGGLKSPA
# Chain of Peroxisome proliferator-activated receptor gamma (Homo sapiens) (P37231 whole entry, looked up): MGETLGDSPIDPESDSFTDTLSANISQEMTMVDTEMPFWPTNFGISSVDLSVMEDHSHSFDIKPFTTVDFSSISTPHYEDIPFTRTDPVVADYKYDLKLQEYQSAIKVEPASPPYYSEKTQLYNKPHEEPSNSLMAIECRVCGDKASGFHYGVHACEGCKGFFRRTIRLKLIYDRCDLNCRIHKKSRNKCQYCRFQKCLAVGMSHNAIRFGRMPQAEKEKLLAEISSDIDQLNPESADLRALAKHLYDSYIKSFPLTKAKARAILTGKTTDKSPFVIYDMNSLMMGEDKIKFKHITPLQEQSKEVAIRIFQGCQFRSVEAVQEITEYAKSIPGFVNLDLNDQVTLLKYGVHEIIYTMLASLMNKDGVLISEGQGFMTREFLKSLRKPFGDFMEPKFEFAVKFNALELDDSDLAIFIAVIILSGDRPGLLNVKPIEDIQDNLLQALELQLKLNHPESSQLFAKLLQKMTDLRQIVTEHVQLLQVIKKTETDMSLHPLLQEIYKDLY
# Chain of Nuclear receptor subfamily 1 group I member 2 (Homo sapiens) (O75469 whole entry, looked up, the tested form may be a part): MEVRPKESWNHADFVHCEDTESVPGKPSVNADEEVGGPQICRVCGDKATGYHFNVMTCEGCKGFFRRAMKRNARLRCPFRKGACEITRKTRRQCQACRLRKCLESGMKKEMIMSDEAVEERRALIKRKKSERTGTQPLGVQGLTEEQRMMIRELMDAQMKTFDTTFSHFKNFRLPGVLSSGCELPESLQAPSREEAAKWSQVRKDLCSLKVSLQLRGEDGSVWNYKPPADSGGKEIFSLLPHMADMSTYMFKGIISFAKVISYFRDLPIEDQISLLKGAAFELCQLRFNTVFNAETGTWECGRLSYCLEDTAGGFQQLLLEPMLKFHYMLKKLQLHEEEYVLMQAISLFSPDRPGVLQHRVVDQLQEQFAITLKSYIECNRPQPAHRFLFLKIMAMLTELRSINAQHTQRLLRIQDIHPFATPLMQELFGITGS
# Chain of human Thyroid Receptor alpha (THRa1), THRA (gene 7067) (P10827 whole entry, looked up, the tested form may be a part): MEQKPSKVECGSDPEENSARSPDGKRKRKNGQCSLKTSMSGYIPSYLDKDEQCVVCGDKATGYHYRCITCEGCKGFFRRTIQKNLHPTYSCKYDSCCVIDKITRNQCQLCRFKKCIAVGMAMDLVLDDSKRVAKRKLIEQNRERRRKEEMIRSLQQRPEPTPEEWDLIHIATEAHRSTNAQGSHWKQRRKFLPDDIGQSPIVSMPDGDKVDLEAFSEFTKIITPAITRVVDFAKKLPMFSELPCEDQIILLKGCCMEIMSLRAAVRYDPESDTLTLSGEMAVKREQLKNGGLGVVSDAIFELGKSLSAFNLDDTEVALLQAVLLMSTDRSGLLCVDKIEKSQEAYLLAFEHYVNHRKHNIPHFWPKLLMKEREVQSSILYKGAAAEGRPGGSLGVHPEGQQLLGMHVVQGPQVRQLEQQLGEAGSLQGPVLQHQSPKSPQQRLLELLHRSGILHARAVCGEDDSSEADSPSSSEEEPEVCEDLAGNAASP
# Chain of Retinoic acid receptor RXR-alpha (Homo sapiens) (P19793 whole entry, looked up, the tested form may be a part): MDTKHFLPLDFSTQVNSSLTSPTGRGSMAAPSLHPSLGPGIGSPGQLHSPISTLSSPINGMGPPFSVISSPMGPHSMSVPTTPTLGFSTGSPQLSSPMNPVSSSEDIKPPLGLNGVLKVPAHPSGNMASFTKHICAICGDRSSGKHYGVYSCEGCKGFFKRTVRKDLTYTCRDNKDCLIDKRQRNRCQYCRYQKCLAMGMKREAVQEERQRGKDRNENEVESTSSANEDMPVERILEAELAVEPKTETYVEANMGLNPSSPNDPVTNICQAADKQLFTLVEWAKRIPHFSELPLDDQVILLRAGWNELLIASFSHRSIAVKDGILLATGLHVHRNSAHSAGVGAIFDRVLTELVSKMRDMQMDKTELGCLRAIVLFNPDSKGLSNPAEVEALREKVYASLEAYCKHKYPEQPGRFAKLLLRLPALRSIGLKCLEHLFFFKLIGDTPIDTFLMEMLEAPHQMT
# Chain of human Retinoid X Receptor beta (RXRb), RXRB (gene 6257) (P28702 whole entry, looked up, the tested form may be a part): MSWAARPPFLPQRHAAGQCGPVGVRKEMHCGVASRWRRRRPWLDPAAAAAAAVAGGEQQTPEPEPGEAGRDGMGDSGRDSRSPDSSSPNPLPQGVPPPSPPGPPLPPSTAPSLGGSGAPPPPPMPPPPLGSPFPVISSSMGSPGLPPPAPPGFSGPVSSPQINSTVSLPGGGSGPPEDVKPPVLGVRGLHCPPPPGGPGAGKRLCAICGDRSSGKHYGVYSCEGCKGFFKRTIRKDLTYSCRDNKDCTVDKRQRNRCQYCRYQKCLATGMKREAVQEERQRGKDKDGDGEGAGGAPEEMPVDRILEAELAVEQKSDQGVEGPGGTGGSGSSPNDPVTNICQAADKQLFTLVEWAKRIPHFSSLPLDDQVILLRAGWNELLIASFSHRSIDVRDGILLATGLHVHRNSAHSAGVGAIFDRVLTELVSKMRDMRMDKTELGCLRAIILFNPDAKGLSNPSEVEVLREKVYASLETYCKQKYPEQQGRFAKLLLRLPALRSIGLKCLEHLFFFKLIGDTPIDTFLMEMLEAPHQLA
# Chain of human RAR-related Orphan Receptor gamma (RORg), RORC (gene 6097) (P51449 whole entry, looked up, the tested form may be a part): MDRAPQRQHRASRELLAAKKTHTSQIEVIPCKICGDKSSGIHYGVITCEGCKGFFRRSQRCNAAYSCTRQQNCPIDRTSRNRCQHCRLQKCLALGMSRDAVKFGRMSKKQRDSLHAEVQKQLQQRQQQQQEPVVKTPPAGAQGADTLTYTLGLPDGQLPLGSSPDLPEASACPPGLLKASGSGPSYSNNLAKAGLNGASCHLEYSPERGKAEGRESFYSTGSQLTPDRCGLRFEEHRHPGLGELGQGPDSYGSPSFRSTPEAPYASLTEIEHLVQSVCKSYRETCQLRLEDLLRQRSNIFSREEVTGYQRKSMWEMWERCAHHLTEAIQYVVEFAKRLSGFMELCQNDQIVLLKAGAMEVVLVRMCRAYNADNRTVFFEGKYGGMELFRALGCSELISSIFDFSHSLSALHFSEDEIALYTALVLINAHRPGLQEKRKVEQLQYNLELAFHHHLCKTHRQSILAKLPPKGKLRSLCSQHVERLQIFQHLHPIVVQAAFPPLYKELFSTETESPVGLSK
# Chain of Retinoic acid receptor alpha (Homo sapiens) (P10276 whole entry, looked up, the tested form may be a part): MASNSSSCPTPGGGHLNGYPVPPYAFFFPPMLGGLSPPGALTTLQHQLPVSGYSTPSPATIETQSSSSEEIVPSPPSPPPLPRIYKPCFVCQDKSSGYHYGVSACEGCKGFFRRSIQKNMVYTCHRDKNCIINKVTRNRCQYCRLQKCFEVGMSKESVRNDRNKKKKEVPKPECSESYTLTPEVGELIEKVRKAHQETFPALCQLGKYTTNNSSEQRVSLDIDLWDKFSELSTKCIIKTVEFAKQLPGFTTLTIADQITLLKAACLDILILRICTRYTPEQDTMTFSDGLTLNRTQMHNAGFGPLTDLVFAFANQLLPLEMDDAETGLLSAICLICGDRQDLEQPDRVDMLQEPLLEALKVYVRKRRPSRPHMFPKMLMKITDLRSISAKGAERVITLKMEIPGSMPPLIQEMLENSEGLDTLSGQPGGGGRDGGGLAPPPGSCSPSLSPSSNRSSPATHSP
compound,measurement,setting,value
CC(=O)/C=C/C1C(C)=CCCC1(C)C (stereo not drawn),AC50,[1],42.1 µM (active)
same,AC50,[2],2.79 µM (active)
same,outcome,[3],inactive
same,AC50,[4],31.3 µM (active)
same,outcome,[5],inactive
N=C1C=CC(=C(c2ccc(N)cc2)c2ccc(N)cc2)C=C1,AC50,[1],31.9 µM (active)
same,outcome,[6],inactive
same,outcome,[7],inactive
same,outcome,[8],inactive
same,outcome,[3],inactive
Cn1ccnc1,outcome,[9],inactive
same,outcome,[3],inactive
same,outcome,[4],inactive
same,outcome,[5],inactive
CCCCNC(=S)NCCCC,outcome,[1],inactive
same,outcome,[2],inactive
same,outcome,[6],inactive
same,outcome,[7],inactive
same,outcome,[8],inactive
same,outcome,[4],inactive
same,outcome,[5],inactive
[Cl][Eu]([Cl])[Cl],outcome,[1],inactive
same,outcome,[2],inactive
same,outcome,[8],inactive
same,outcome,[4],inactive
CCCCNS(=O)(=O)c1ccccc1,outcome,[1],inactive
same,outcome,[2],inactive
same,outcome,[8],inactive
CO[Si](C)(C)OC,outcome,[1],inactive
same,outcome,[2],inactive
same,outcome,[5],inactive
CC(C)(C)N,outcome,[1],inactive
same,outcome,[2],inactive
same,outcome,[7],inactive
same,outcome,[3],inactive
same,outcome,[4],inactive
O=C(Cl)c1ccc(C(=O)Cl)cc1,outcome,[6],inactive
same,outcome,[7],inactive
same,outcome,[5],inactive
CCCCCC(=O)OCC,outcome,[7],inactive
same,outcome,[3],inactive
same,outcome,[4],inactive
C[Si](C)(C)N[Si](C)(C)C,outcome,[8],inactive
same,outcome,[4],inactive
same,outcome,[5],inactive
CC(=O)OC(C)c1ccccc1 (stereo not drawn),outcome,[8],inactive
same,outcome,[3],inactive
CC(C)CO,outcome,[9],inactive
same,outcome,[7],inactive
CC1CCC(=O)C1=O (stereo not drawn),outcome,[1],inactive
same,outcome,[2],inactive
same,AC50,[4],59.8 µM (active)
N#Cc1ccc(C(c2ccc(C#N)cc2)n2cncn2)cc1,outcome,[1],inactive
same,outcome,[2],inactive
same,outcome,[6],inactive
same,outcome,[3],inactive
same,outcome,[4],inactive
O=C(Oc1ccccc1)c1ccccc1O,outcome,[1],inactive
same,outcome,[2],inactive
same,outcome,[4],inactive
Cc1c(Cl)cccc1Cl,outcome,[7],inactive
same,outcome,[3],inactive
C=C1C[C@H]2[C@@H]3C=C(C)C4=CC(=O)CC[C@]4(C)[C@H]3CC[C@]2(C)[C@@]1(OC(C)=O)C(C)=O,outcome,[2],inactive
same,outcome,[3],inactive
Nc1ncnc2nc[nH]c12,outcome,[3],inactive
same,outcome,[5],inactive
CCCCCCO,outcome,[1],inactive
same,outcome,[4],inactive
